Measured values published in PubChem BioAssay AID720597 (Broad Institute, 2013).
Results with a measured potency or affinity are listed apart. A number with no mark means an inactive call.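 Rule for the calls: active = fitted half-maximal dose no more than twice the top valid tested dose, for compounds that lower signal; inconclusive = fit invalid, or curve flat with activity between -70 and -30; inactive = potency past limit, curve flat within ±30, or signal increasing.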

Target: NAD-dependent protein deacylase sirtuin-5, mitochondrial (Homo sapiens) (UniProt Q9NXA8)
Sequence (Q9NXA8 whole entry, looked up): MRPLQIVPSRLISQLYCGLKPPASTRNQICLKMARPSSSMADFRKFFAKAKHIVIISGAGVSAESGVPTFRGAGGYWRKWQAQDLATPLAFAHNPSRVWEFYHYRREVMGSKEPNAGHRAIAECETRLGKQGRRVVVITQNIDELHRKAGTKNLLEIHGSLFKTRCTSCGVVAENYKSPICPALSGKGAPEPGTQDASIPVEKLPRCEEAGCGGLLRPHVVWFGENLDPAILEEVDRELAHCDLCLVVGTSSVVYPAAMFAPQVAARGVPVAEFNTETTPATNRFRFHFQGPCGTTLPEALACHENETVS
Assay: SIRT5 deacylase inhibitors, dose response, biochemical, fluorescence imaging, cherry-pick, set 6 (AID 720597);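 note: lower AMC signal can also come from blocking the trypsin step; 0% = median of neutral control wells and -100% = median of positive control wells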
Conditions: Purified SirT5, succinyl-peptide-AMC/trypsin fluorescence; series mostly up to 15 µM; activity change, negative = inhibition: at the top concentration

Going from C[C@@H]1CN([C@@H](C)CO)C(=O)c2cc(NS(=O)(=O)c3ccc(Cl)cc3)ccc2O[C@@H](C)CCCCO[C@@H]1CN(C)Cc1ccc(C(F)(F)F)cc1 to C[C@@H]1CCCCO[C@@H](CN(C)Cc2ccc(C(F)(F)F)cc2)[C@H](C)CN([C@H](C)CO)C(=O)c2cc(NS(=O)(=O)c3ccccc3)ccc2O1, the “activity change, negative = inhibition” value falls from 3.58% to -0.747%.

Compared with COc1ccc(S(=O)(=O)N(C)C[C@H]2OCCCC[C@H](C)Oc3ccc(NS(=O)(=O)c4ccc(C)cc4)cc3C(=O)N([C@@H](C)CO)C[C@@H]2C)cc1, COc1ccc(S(=O)(=O)Nc2ccc3c(c2)C(=O)N([C@@H](C)CO)C[C@@H](C)[C@@H](CN(C)S(=O)(=O)c2ccc(Cl)cc2)OCCCC[C@H](C)O3)cc1 is higher in “activity change, negative = inhibition” value: -19.4% for the first, 5.97% for the second.

Compared with C[C@H]1CN([C@@H](C)CO)C(=O)c2cc(NC(=O)Cc3ccccc3)ccc2O[C@H]1CN(C)Cc1ccc(Oc2ccccc2)cc1, C[C@H](CO)N1C[C@H](C)[C@@H](CN(C)Cc2ccccc2)Oc2ccc(N(C)C)cc2C1=O is lower in “activity change, negative = inhibition” value: 38.3% for the first, 29.6% for the second.

First: Cc1ccc(S(=O)(=O)N(C)C[C@H]2Oc3ccc(NC(=O)Nc4cccc5ccccc45)cc3CC(=O)N([C@@H](C)CO)C[C@H]2C)cc1
Second: Cc1ccc(S(=O)(=O)Nc2ccc3c(c2)CC(=O)N([C@@H](C)CO)C[C@H](C)[C@@H](CN(C)Cc2ccc(-c4ccccc4)cc2)O3)cc1
The “activity change, negative = inhibition” value of the first is lower: -29.6% for the first, 33.9% for the second.

Going from C[C@@H]1CN([C@@H](C)CO)C(=O)Cc2cc(NC(=O)Nc3ccc(F)cc3)ccc2O[C@H]1CN(C)C to C[C@@H]1CN([C@H](C)CO)C(=O)Cc2cc(NC(=O)Cc3cn(C)c4ccccc34)ccc2O[C@@H]1CN(C)C, the “activity change, negative = inhibition” value rises from -11.8% to 11.5%.

Going from CCCNC(=O)N1[C@@H]2Cn3c(cccc3=O)[C@H]1[C@@H](C(=O)N1CCC(Cc3ccccc3)CC1)[C@@H]2CO to O=C(C[C@H]1CC[C@@H](NC(=O)c2ccccc2)[C@H](CO)O1)NCCc1ccncc1, the “activity change, negative = inhibition” value rises from 2.68% to 27.9%.

Going from Cc1ccc(S(=O)(=O)N(C)C[C@H]2OCCCC[C@@H](C)Oc3ccc(NS(=O)(=O)c4ccc(Cl)cc4)cc3C(=O)N([C@@H](C)CO)C[C@H]2C)cc1 to Cc1ccc(S(=O)(=O)N(C)C[C@@H]2OCCCC[C@H](C)Oc3ccc(NS(=O)(=O)c4ccc(F)cc4)cc3C(=O)N([C@H](C)CO)C[C@H]2C)cc1, the “activity change, negative = inhibition” value falls from 21.4% to -26.5%.

Going from C[C@H](CO)N1C[C@H](C)[C@H](CN(C)S(=O)(=O)c2ccc(F)cc2)Oc2cc(C3=CCCCC3)ccc2S1(=O)=O to C[C@@H]1CN([C@H](C)CO)S(=O)(=O)c2ccc(C3=CCCCC3)cc2O[C@H]1CN(C)S(=O)(=O)c1ccc(F)cc1, the “activity change, negative = inhibition” value rises from 1.92% to 6.61%.

First: C[C@H]1CN([C@@H](C)CO)C(=O)c2cc(-c3ccc(C#N)cc3)cnc2O[C@@H]1CN(C)C(=O)Nc1ccc(C(F)(F)F)cc1
Second: C[C@H](CO)N1C[C@H](C)[C@@H](CN(C)C(=O)Nc2ccc(C(F)(F)F)cc2)OCCCC[C@H](C)Oc2ccc(NS(=O)(=O)c3ccc(Cl)cc3)cc2C1=O
The “activity change, negative = inhibition” value of the first is lower: -27.3% for the first, 12.7% for the second.

First: C[C@@H]1CN([C@H](C)CO)C(=O)Cc2cc(NS(=O)(=O)c3ccc(F)cc3)ccc2O[C@@H]1CN(C)Cc1ccc(C(F)(F)F)cc1
Second: C[C@H](CO)N1C[C@H](C)[C@H](CN(C)Cc2ccc(C(F)(F)F)cc2)Oc2ccc(NS(C)(=O)=O)cc2C1=O
The “activity change, negative = inhibition” value of the first is lower: -20.2% for the first, 17% for the second.

Going from CC(C)CC#Cc1ccc2c(c1)O[C@H](CN(C)C(=O)C1CCCCC1)[C@@H](C)CN([C@@H](C)CO)S2(=O)=O to COc1ccc(NC(=O)N(C)C[C@@H]2Oc3cc(C#CCC(C)C)ccc3S(=O)(=O)N([C@H](C)CO)C[C@H]2C)cc1, the “activity change, negative = inhibition” value rises from -7.95% to 13.2%.

First: O=C(NCC[C@@H]1CC[C@@H](NC(=O)C2CC2)[C@@H](CO)O1)c1cc(Cl)cc(Cl)c1
Second: O=C(NCC[C@@H]1CC[C@H](NC(=O)C2CC2)[C@@H](CO)O1)c1cc(Cl)cc(Cl)c1
The “activity change, negative = inhibition” value of the first is higher: -6.23% for the first, -6.62% for the second.

Compared with COc1ccc(S(=O)(=O)Nc2ccc3c(c2)CC(=O)N([C@H](C)CO)C[C@H](C)[C@@H](CN(C)CC2CCCCC2)O3)cc1, COc1ccc(S(=O)(=O)N(C)C[C@H]2Oc3ccc(NC(=O)NC4CCCCC4)cc3C(=O)N([C@@H](C)CO)C[C@@H]2C)cc1 is lower in “activity change, negative = inhibition” value: 24.7% for the first, -0.523% for the second.

First: O=C(C[C@@H]1CC[C@@H]2[C@H](COC[C@@H](O)CN2Cc2ccc3c(c2)OCO3)O1)N1CCOCC1
Second: CC(C)C#Cc1cnc2c(c1)C(=O)N([C@H](C)CO)C[C@H](C)[C@@H](CN(C)C(=O)CN1CCOCC1)O2
The “activity change, negative = inhibition” value of the first is higher: -7.73% for the first, -8.28% for the second.

Compared with CCCN1C[C@H](C)[C@@H](OC)CN(C)C(=O)c2cc(NS(=O)(=O)c3ccccc3)ccc2OC[C@H]1C, CO[C@H]1CN(C)C(=O)c2cc(NC(C)=O)ccc2OC[C@H](C)N(S(=O)(=O)c2cn(C)cn2)C[C@H]1C is higher in “activity change, negative = inhibition” value: -6.09% for the first, 4.67% for the second.

First: COc1cccc(-c2ccc3c(c2)[C@H]2[C@H](CCN2C(=O)c2ccccc2F)[C@H](CO)N3C)c1
Second: O=C(C1CCC1)N1CC[C@H]2[C@H](CO)Nc3ccc(C#Cc4cccc(F)c4)cc3[C@H]21
The “activity change, negative = inhibition” value of the first is lower: -15.6% for the first, -12.4% for the second.

Compared with O=C1CNC[C@H]2[C@@H](c3ccc(C4=CCCC4)cc3)[C@H](CO)N12, C[C@H]1CN([C@@H](C)CO)S(=O)(=O)c2ccc(C3=CCCCC3)cc2O[C@H]1CN(C)S(=O)(=O)c1ccc(F)cc1 is lower in “activity change, negative = inhibition” value: 34.8% for the first, 12.9% for the second.

Going from C[C@@H]1CN([C@H](C)CO)C(=O)c2cc(NS(=O)(=O)c3cn(C)cn3)ccc2O[C@H]1CN(C)C(=O)Nc1ccccc1 to COc1ccc(NC(=O)N(C)C[C@@H]2OCc3ccccc3-c3c(n(C)c4ccccc34)C(=O)N([C@@H](C)CO)C[C@@H]2C)cc1, the “activity change, negative = inhibition” value rises from -8.96% to 2.24%.

Compared with COc1ccc(S(=O)(=O)N(C)C[C@@H]2OCCCC[C@@H](C)Oc3ccc(NC(=O)Nc4ccc(C(F)(F)F)cc4)cc3C(=O)N([C@@H](C)CO)C[C@@H]2C)cc1, C[C@H]1CN([C@@H](C)CO)C(=O)c2cc(C#CCN(C)C)cnc2O[C@@H]1CN(C)Cc1ccncc1 is lower in “activity change, negative = inhibition” value: 10.5% for the first, -24.8% for the second.

With N#C[C@H]1[C@@H](c2ccccc2-c2ccccc2)[C@@H](CO)N1c1ncc(-c2ccccc2)s1 the “activity change, negative = inhibition” value was 11.6%.
